G9a inh: qHTS Assay for Inhibitors of Histone Lysine Methyltransferase G9a. Histone-lysine N-methyltransferase EHMT2 (Homo sapiens), Q96KQ7. G9a H3K9 monomethylation, AlphaScreen, 2 h. Potency, µM (top dose mostly 102 µM), without a hit: at the highest dose activity, negative = inhibition, actives largely listed as inhibitors. hit rate 8.8% among 350,000. AID 504332, 2011; also: % is scaled to controls: 0 for no effect and ±100 for the full control effect; nearly all actives have a fitted effect of over 75% in size
Target sequence (Q96KQ7 913-1193 limits assumed): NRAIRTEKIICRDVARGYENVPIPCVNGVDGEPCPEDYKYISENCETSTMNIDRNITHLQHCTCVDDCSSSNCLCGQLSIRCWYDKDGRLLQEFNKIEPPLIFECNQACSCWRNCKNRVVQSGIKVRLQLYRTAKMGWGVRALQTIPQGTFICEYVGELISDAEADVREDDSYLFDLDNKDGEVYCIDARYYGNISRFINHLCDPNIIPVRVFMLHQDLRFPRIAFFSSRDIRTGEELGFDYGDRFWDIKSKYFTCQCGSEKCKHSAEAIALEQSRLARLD
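G9a (20 nM) preincubated 15 min RT with compounds, then 500 nM biotinylated H3K9 peptide and 20 uM SAM added; 2 h RT reaction. Monomethyl-H3K9 product detected by AlphaScreen with anti-H3K9me1 antibody, streptavidin donor and anti-rabbit IgG acceptor beads.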
BAZ2B inh: qHTS Assay for Inhibitors of BAZ2B | Bromodomain adjacent to zinc finger domain protein 2B (Homo sapiens), Q9UIF8 | AlphaScreen BAZ2B-H3K14Ac peptide displacement | Potency, µM (highest dose often 114 µM), inactives show at the top dose activity change, negative = inhibition, hits mostly inhibitors | hit rate 4.4% among 360,000 | AID 504333, 2011; also: % is scaled to controls: 0 for no effect and ±100 for the full control effect; nearly all actives have a fitted effect of over 60% in size
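Protein-peptide AlphaScreen: BAZ2B 50 nM, b-H3K14Ac 50 nM, 1x PBS pH 7.4 + 0.01% Tween-20. Preincubation 30 min RT; cpd 30 min RT (top 110 uM); beads 20 min RT, light-protected.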
HP1b chromo inh: HTS for Inhibitors of HP1-beta Chromodomain Interactions with Methylated Histone Tails | Chromobox protein homolog 1 (Homo sapiens), P83916 | AlphaScreen HP1-beta / biotin-H3K9me3 peptide binding | Potency, µM (series often up to 114 µM), inactives show top-dose activity change, negative = inhibition, usual class: inhibitors | hit rate 0.56% among 390,000 | AID 540317, 2011; also: nearly all actives have a fitted effect of over 70% in size
Target sequence (P83916 whole entry, looked up): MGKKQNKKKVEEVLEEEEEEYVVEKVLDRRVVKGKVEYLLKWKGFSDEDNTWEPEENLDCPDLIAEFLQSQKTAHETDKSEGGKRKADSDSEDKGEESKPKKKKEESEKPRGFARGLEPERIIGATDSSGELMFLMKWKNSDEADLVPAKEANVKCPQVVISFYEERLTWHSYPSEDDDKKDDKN
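AlphaScreen: HP1-beta (50 nM) preformed 30 min with biotin-H3(1-18)K9me3 peptide (50 nM) in PBS pH 7.4, 0.01% Tween-20. Compound added for 30 min at RT, then streptavidin donor/nickel chelate acceptor beads (10 ug/mL) for 30 min.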
TDP1 inh: qHTS Assay for Inhibitors of Tyrosyl-DNA Phosphodiesterase (TDP1); Tyrosyl-DNA phosphodiesterase 1 (Homo sapiens), Q9NUW8; recombinant TDP1, AlphaScreen DNA substrate cleavage; Potency, µM (doses to about 130 µM), inactives show at the highest dose activity change, negative = inhibition, most hits filed as inhibitors; hit rate 0.28% among 350,000; AID 485290, 2010; also: % is scaled to controls: 0 for no effect and ±100 for the full control effect; nearly all actives have a fitted effect of over 40% in size
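Here, a 5' biotin and 3' phosphotyrosine-FITC DNA oligonucleotide reports Tdp1 activity: intact substrate bridges AlphaScreen beads, while cleavage leaves a 3' phosphate and drops signal. All incubations at room temperature.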
Sfp PPTase inh: qHTS Assay for Inhibitors of Bacillus subtilis Sfp phosphopantetheinyl transferase (PPTase); Potency, µM, without a hit: largest response in the series, negative = inhibition, actives largely listed as inhibitors; hit rate 3.5% among 310,000; AID 1490, 2009; Biochemical Sfp PPTase activity, qHTS;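 also: the enzyme is Sfp with the accession as filed and its product quenches rhodamine fluorescence; 0% = enzyme reaction without inhibitor and -100% = no enzyme wells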
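Buffer: 50 mM Hepes-Na pH 7.6, 10 mM MgCl2, 0.01% Nonidet P-40, 0.01% BSA. Enzyme 15 nM, pre-exposed to compound 15 min; substrates then added and fluorescence change tracked over 30 min.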
JMJD2A Tudor: qHTS Assay for Inhibitors of JMJD2A-Tudor Domain. hit rate 4.4% among 390,000. AID 504339, 2011. AlphaScreen JMJD2A-Tudor / H3K4me3 peptide binding. Potency, µM (titrated, usually from 114 µM), for the others: top-dose activity change, negative = inhibition, hits mostly inhibitors; also: % is scaled to controls: 0 for no effect and ±100 for the full control effect; nearly all actives have a fitted effect of over 50% in size
* marks the source's active call; other numbers are inactive results; ? = inconclusive; · = no result shown; ! = not confirmed by another sample; [ ] = remark or other dose. A selection: hits, their analogues and other compounds. The true share with any hit is near 12%. Calls follow the shape of the dose curve; as a rule, active = well fitted curve in the direction sought with a large enough effect; inconclusive = small, poorly fitted or top-dose-only effect, or another doubt; inactive = no such curve, though single readings can be large; an effect the other way counts as inactive or inconclusive. Potency is read from the fitted curve at half-maximal effect.

SMILES	G9a inh	BAZ2B inh	HP1b chromo inh	TDP1 inh	Sfp PPTase inh	JMJD2A Tudor
CN(Cc1ccccc1)Cc1ccccc1OC(=O)N(C)C	45µM*	-4%	32%	1%	16%	-14%
CC1=CC(=C2C(=O)NC(=S)NC2=O)C=C(C(F)(F)F)N1Cc1ccccc1	79µM*	3%	59%	3%	8%	-6%
Fc1ccc(CN2CCN(c3ccc(Cl)cc3)CC2)cc1	-32%	-16%	15%	6%	4%	-23%
CC1(C)C2C[C@@H](O)[C@]3(C)C(CC[C@@]4(C)[C@H](c5ccoc5)C[C@H]5O[C@]543)[C@@]2(C)[C@@H](O)C[C@H]1O (stereo partly specified)	·	·	·	9%	-24%	·
c1cncc(CNCCN2CCNCC2)c1	·	·	25%	·	·	-2%
COc1ccc(CNC(=O)CSCc2cnn(-c3ccccc3)c2-n2cccc2)cc1OC	-40%[59 µM]	28µM*	-13%	8%	·	-30%
C[C@@H]1CC[C@@]2(OC1)O[C@H]1[C@@H](O)[C@H]3[C@@H]4CC[C@H]5C[C@@H](O[C@@H]6O[C@H](CO)[C@H](O[C@@H]7O[C@H](CO)[C@@H](O)[C@H](O[C@@H]8OC[C@@H](O)[C@H](O)[C@H]8O)[C@H]7O[C@@H]7O[C@H](CO)[C@@H](O)[C@H](O[C@@H]8O[C@H](CO)[C@@H](O)[C@H](O)[C@H]8O)[C@H]7O)[C@H](O)[C@H]6O)[C@H](O)C[C@]5(C)[C@H]4CC[C@]3(C)[C@H]1[C@@H]2C	·	·	·	14%	·	·
O=S1(=O)N(CCN2CC=C(c3c[nH]c4cc(F)ccc34)CC2)c2cccc3c2N1CCC3	30µM*!	?	-17%	18%[56.1 µM]	·	?
COc1ccc2c(c1)c(=O)c(C(=O)c1ccc(Cl)cc1)cn2CC(=O)Nc1ccc2c(c1)OCCO2	19%[59 µM]	-1%	52%	4%	·	-3%
CCN(N=O)C(N)=O	·	·	·	8%	·	·
CN(C)[C@@H]1C(=O)C(C(N)=O)=C(O)[C@@]2(O)C(=O)C3=C(O)c4c(O)ccc(Cl)c4[C@@](C)(O)C3C[C@@H]12 (stereo partly specified)	50µM*	45µM*	31%	-8%	5%	11µM*
CN1CCN(Cc2nc3ccccc3n2C)CC1	?	-3%	35%	-2%	8%	-3%
c1ccc2c(c1)[nH]c1cnccc12	81%[59 µM]	14%	52%	3%	-14%	-23%
CN1C(=O)C(=Cc2ccccc2Oc2ccc(Cl)c(F)c2)C(=O)N(C)C1=O	-21%	19%	132%	·	56µM*	10%
COc1ccccc1N=c1scc(-c2ccc(S(=O)(=O)N3CCCC3)cc2)n1C	10µM*	8.9µM*	?	1%[12.3 µM]	·	?
CCC(CC)N1CCN(C(=O)Cc2ccccc2)CC1	11µM*	?	?	0%	-7%	3.2µM*
O=[N+]([O-])c1ccc(CN2CCN(c3ccc(Cl)cc3)CC2)o1	·	45µM*	?	·	79µM*	18µM*
CCOCCOC(C)=O	·	·	·	12%	·	·
Cc1ccc2[nH]c(C)c(CCNCc3cccnc3)c2c1	50µM*	?	23%	5%	-2%	7%
NS(=O)(=O)c1ccc(-c2ccc(C=C3C(=O)NC(=O)NC3=O)o2)cc1	10µM*	-34%	12%	·	14µM*	?
CN1C(=O)N(C)C(=O)C2(Cc3cc([N+](=O)[O-])ccc3N3CCN(C(=O)c4ccccc4)CC32)C1=O (stereo unspecified)	11%	-5%	-4%	3%[0.0935 µM]	8%	-14%
C[C@@H]1NCCc2cc(O)c(O)cc21	1.8µM*	-4%	?	9%[21 µM]	?	20µM*
C=CCn1c(O)c(C(CC)=Nc2ccc3c(c2)CCC3)c(=O)[nH]c1=O	2%	-21%	-1%	·	10%	-23%

Screening data: PubChem, National Center for Advancing Translational Sciences (NCATS)
